# Data taken from publication PMC5540273 (PLoS ONE, 2017).
# How the values were obtained:
# Settings in all cases: concentration: 1 μM, replicates: in singlicate; n = 1
# [1] = test system: ACVR1B
# [2] = test system: ACVR1
# [3] = test system: ACVR2A
# [4] = test system: ACVR2B
# [5] = test system: ACVRL1
# [6] = test system: T1, ADCK3
# T1 construct: gene CABC1
# [7] = test system: ADCK4
# [8] = test system: AKT1
# [9] = test system: AKT2
# [10] = test system: AKT3
# 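Also: KINOMEscan kinase panel screen.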
Compound,%Inh [1] [%],%Inh [2] [%],%Inh [3] [%],%Inh [4] [%],%Inh [5] [%],%Inh [6] [%],%Inh [7] [%],%Inh [8] [%],%Inh [9] [%],%Inh [10] [%]
Fc1cccc(CSc2nnc(-c3ccc4c(c3)CCO4)o2)c1,17,0,0,0,0,0,6,12,14,0
CCn1c(-c2ccoc2)nc2cnccc21 [SB-733887],0,15,0,18,0,10,20,0,14,0
COc1ccc(-c2cc3c(C)nc(N)nc3n([C@H]3CC[C@H](O)CC3)c2=O)cn1,0,0,0,0,0,0,0,0,0,0
COc1ccc(Nc2nccc(N3CCC(NS(=O)(=O)c4ccc(NC(C)=O)cc4)C3)n2)cc1 (centres unmarked) [GSK1379729],3,34,32,22,8,9,38,0,7,0
C[C@@H]1CC[C@H](C(=O)NC2CCCCC2)CN1c1cc(-c2ccc3c(N)n[nH]c3c2)nc(N)n1 [GSK2291363],0,0,0,0,0,22,49,0,11,0
